Data as given in PubChem BioAssay.
For part of these data: Entries with a potency or affinity are not part of this list. Calls of active or inactive are those of the source. Unless noted, how the calls were made is not given here.

Key:
[1] = antimalarial activity against Dd2 strain (AID 2302;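 active means growth inhibition above 50% at the single 2 µM test dose, taken to imply half-maximal potency below 2 µM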;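 further: 0% = DMSO untreated growth and 100% = chloroquine plus artemisinin killed control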); settings: P. falciparum Dd2 in RBCs, LDH growth readout, 72 h; at 2 µM; active compounds read high
[2] = human hepatoma cell viability loss – ATP luminescence, cytotoxicity control for P. falciparum antimalarial project, primary screen (AID 2303;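 active means inhibition above 50%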;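 further: 0% = DMSO wells and 100% = digitonin-killed cells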); settings: HepG2 viability, 24-48 h, at 10 µM, active compounds read high
[3] = target: L-lactate dehydrogenase (Plasmodium falciparum (isolate CDC / Honduras)) (UniProt Q27743); assay: PfLDH activity inhibition – cell lysate, 3D7 strain, counter-screen for P. falciparum growth inhibition project (AID 2304);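 further: 0% = vehicle and 100% = reference inhibitor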; settings: P. falciparum 3D7 crude extract, LDH APAD/NBT absorbance; at 2 µM; active compounds read high
Chain of L-lactate dehydrogenase (Plasmodium falciparum (isolate CDC / Honduras)) (Q27743 whole entry, looked up): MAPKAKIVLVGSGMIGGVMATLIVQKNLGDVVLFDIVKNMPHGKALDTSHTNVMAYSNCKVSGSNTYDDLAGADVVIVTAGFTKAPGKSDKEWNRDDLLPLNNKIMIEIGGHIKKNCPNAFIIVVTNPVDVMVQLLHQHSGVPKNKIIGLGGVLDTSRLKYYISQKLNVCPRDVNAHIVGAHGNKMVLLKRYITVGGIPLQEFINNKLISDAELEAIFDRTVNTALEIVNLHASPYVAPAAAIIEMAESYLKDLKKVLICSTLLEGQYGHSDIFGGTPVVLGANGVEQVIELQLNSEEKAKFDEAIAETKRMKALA

[4] = inhibition of 3D7 malaria parasite growth – strain 3D7 (AID 2306);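 further: 0% = DMSO wells and 100% = chloroquine plus artemisinin control wells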; settings: P. falciparum 3D7 erythrocytic growth, LDH absorbance, 72 h; at 2 µM; active compounds read high
[5] = target: Calcium-dependent protein kinase 1 (Plasmodium falciparum (isolate 3D7)) (UniProt P62344); assay: PfCDPK1 kinase inhibitors, biochemical, TCAMS library (AID 1159585; cut-off not given, nearly all actives have IC50 up to about 0.98 µM;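 further: inhibitors leave more ATP so luminescence rises with inhibition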); settings: recombinant PfCDPK1, Kinase-Glo ATP depletion luminescence
Chain of Calcium-dependent protein kinase 1 (Plasmodium falciparum (isolate 3D7)) (P62344 whole entry, looked up): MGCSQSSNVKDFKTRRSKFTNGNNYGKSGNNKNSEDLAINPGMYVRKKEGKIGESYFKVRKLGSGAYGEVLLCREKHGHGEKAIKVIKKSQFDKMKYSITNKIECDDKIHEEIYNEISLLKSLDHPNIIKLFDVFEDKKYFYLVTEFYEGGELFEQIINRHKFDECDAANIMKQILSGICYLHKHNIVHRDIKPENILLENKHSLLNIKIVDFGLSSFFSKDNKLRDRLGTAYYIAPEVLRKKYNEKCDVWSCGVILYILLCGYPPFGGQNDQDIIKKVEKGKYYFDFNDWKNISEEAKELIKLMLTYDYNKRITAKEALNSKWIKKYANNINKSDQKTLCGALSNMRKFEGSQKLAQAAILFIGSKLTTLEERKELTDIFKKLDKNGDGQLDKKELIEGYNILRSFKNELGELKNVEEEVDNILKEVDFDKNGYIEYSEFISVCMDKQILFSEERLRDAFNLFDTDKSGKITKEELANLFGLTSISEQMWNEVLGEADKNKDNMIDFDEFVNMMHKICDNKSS

[6] = target: Plasmodium falciparum protein kinase 6 (PK6, PF3D7_1337100) (UniProt Q8IDW1); assay: PfPK6 kinase inhibitors, biochemical, TCAMS library (AID 1159586); settings: recombinant PfPK6, Kinase-Glo ATP depletion luminescence
Chain of Plasmodium falciparum protein kinase 6 (PK6, PF3D7_1337100) (Q8IDW1 1-305): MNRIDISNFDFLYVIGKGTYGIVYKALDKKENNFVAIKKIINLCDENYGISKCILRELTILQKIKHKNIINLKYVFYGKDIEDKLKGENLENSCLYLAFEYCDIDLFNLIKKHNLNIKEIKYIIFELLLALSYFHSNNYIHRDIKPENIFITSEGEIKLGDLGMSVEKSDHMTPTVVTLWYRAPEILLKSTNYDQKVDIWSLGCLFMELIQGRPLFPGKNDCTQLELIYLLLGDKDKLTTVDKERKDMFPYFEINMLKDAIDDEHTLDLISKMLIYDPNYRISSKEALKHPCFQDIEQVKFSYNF

[7] = target: Protein kinase 7 (PK7), Plasmodium falciparum 3D7 (PF3D7_0213400) (UniProt Q7YTF7); assay: inhibition of Plasmodium PK7 catalytic activity – biochemical, TCAMS antimalarial set, Kinase-Glo luminescence (AID 1159587); settings: recombinant PfPK7, Kinase-Glo ATP depletion luminescence
Chain of Protein kinase 7 (PK7), Plasmodium falciparum 3D7 (PF3D7_0213400) (Q7YTF7 1-343): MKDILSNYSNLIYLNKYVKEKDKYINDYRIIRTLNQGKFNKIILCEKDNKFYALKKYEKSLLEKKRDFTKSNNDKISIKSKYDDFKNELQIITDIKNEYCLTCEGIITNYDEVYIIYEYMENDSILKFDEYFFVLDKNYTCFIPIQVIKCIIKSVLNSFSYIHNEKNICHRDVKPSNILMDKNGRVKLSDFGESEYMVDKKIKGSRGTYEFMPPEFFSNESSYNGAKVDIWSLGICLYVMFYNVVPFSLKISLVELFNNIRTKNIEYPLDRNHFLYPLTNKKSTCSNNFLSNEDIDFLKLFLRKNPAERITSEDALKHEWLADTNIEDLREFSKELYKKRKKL

[8] = target: Calcium-dependent protein kinase 4 (Plasmodium falciparum (isolate 3D7)) (UniProt Q8IBS5); assay: PfCDPK4 kinase inhibitors, biochemical, TCAMS library (AID 1159588; cut-off not given, nearly all actives have IC50 up to about 0.91 µM); settings: recombinant PfCDPK4, Kinase-Glo ATP depletion luminescence
Chain of Calcium-dependent protein kinase 4 (Plasmodium falciparum (isolate 3D7)) (Q8IBS5 whole entry, looked up): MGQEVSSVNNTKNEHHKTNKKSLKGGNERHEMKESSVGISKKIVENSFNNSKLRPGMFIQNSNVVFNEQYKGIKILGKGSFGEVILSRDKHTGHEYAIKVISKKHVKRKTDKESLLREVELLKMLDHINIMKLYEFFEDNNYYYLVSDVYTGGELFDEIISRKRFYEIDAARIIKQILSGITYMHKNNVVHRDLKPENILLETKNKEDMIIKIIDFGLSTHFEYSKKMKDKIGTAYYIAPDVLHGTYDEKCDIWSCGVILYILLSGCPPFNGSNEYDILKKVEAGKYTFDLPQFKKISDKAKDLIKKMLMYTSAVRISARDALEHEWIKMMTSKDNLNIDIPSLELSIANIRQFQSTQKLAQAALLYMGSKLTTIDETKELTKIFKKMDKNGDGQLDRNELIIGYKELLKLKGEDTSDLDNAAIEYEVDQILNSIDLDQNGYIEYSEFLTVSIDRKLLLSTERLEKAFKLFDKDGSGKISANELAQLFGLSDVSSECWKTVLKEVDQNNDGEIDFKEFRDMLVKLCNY

Cc1cc(-c2ccc3c(c2)CCN(CCC2CCC(NC(=O)/C=C/c4cccc(Cl)c4)CC2)CC3)on1 (configuration not stated)
active: growth inhibition [4] 101%
inactive: growth inhibition [1] 49% | inhibition [2] 16% | inhibition [3] -4% | outcome [5] | outcome [6] | outcome [7] | outcome [8]

CCCCCCN=C(N)c1ccc2nc(-c3ccc(O)cc3)[nH]c2c1
inactive: inhibition [2] -3% | inhibition [3] 1% | outcome [5] | outcome [6] | outcome [7] | outcome [8]
active: growth inhibition [1] 99% | growth inhibition [4] 100%

COc1ccc2nccc([C@@H](O)CN3CCC(NCc4ccc5nc[nH]c(=O)c5c4)CC3)c2c1
inactive: growth inhibition [1] 4% | inhibition [2] 12% | inhibition [3] -13% | outcome [5] | outcome [6] | outcome [7] | outcome [8]
active: growth inhibition [4] 99%

COc1ccc(/C=C/C(=O)N2CCc3cc4nccc(N5CCN6CCC[C@H]6C5)c4cc32)cc1
inactive: inhibition [2] -3% | inhibition [3] -9% | outcome [5] | outcome [6] | outcome [7] | outcome [8]
active: growth inhibition [1] 98% | growth inhibition [4] 100%

COc1ccc2ncc(F)c(CCN3C[C@H](CNCc4ccc5ccccc5c4)[C@H](O)C3)c2n1
active: growth inhibition [1] 78% | inhibition [2] 57% | growth inhibition [4] 100%
inactive: inhibition [3] -3% | outcome [5] | outcome [6] | outcome [7] | outcome [8]

CCOc1cc(C(=O)NC2CC(C)(C)NC(C)(C)C2)ccc1-c1nc2ccc(Cl)cc2[nH]1
inactive: inhibition [2] 46% | inhibition [3] 4% | outcome [5] | outcome [6] | outcome [7] | outcome [8]
active: growth inhibition [1] 64% | growth inhibition [4] 100%

CN(CCCCN)Cc1ccc(-c2ccc(Cl)cc2)cc1
active: inhibition [2] 96% | growth inhibition [4] 97%
inactive: growth inhibition [1] 20% | inhibition [3] 3% | outcome [5] | outcome [6] | outcome [7] | outcome [8]

CCCc1cc(OC)c(CC2c3cc(O)c(C)cc3CCN2C)cc1OC (configuration not stated)
active: growth inhibition [1] 89% | growth inhibition [4] 99%
inactive: inhibition [2] 32% | inhibition [3] -2% | outcome [5] | outcome [6] | outcome [7] | outcome [8]

COc1ccc(Nc2nccc(-c3ccc(NC(=O)c4cc5cc(F)ccc5[nH]4)cc3)n2)cc1
active: growth inhibition [4] 91%
inactive: growth inhibition [1] 26% | inhibition [2] 21% | inhibition [3] -2% | outcome [5] | outcome [6] | outcome [7] | outcome [8]

Cc1cc(Nc2cccc(C(F)(F)F)c2)nc(N)n1
inactive: growth inhibition [1] 24% | inhibition [2] 5% | inhibition [3] 1% | outcome [5] | outcome [6] | outcome [7] | outcome [8]
active: growth inhibition [4] 98%

COc1ccc(CN(C)CCCCc2ccc(NC(=O)COc3cccc4sc5ccccc5c(=O)c34)cc2)cc1OC
inactive: inhibition [2] 26% | inhibition [3] -1% | outcome [5] | outcome [6] | outcome [7] | outcome [8]
active: growth inhibition [1] 84% | growth inhibition [4] 100%

CC1(C)CCCN(Cc2c(O)ccc3c(=O)c(-c4nc5ccccc5s4)c(N)oc23)C1
active: growth inhibition [1] 100% | growth inhibition [4] 101%
inactive: inhibition [2] 20% | inhibition [3] -1% | outcome [5] | outcome [6] | outcome [7] | outcome [8]

N=C(N)c1ccc(NC(=O)Cc2nc3ccc(C(=N)N)cc3[nH]2)cc1
active: growth inhibition [1] 81% | growth inhibition [4] 87%
inactive: inhibition [2] 4% | inhibition [3] 2% | outcome [5] | outcome [6] | outcome [7] | outcome [8]

CCn1c(SC)nnc1C1CCCN(CC(=O)Nc2nc3ccc(OC)cc3s2)C1 (configuration not stated)
inactive: inhibition [2] -3% | inhibition [3] 0% | outcome [5] | outcome [6] | outcome [7] | outcome [8]
active: growth inhibition [1] 81% | growth inhibition [4] 97%

O=c1cc(NCCCNC2CCc3c(Cl)cc(Cl)cc32)[nH]c2ccccc12 (configuration not stated)
active: growth inhibition [4] 100%
inactive: growth inhibition [1] 29% | inhibition [2] 3% | inhibition [3] 0% | outcome [5] | outcome [6] | outcome [7] | outcome [8]

O=C(N[C@H]1CCN(Cc2ccc(OC3CCN(Cc4ccccc4)CC3)c(Cl)c2)C1)c1ccc(Cl)c(Cl)c1
inactive: growth inhibition [1] 11% | inhibition [3] 0% | outcome [5] | outcome [6] | outcome [7] | outcome [8]
active: inhibition [2] 59% | growth inhibition [4] 99%

C[C@@]12C[C@@H](Nc3nc(NCCc4ccc(O)cc4)nc(N4CCNCC4)n3)C[C@@H](C1)c1cccc(Cl)c1O2
active: inhibition [2] 92% | growth inhibition [4] 101%
inactive: growth inhibition [1] 47% | inhibition [3] 4% | outcome [5] | outcome [6] | outcome [7] | outcome [8]

CN1CCN(Cc2ccc(-c3ccc4ncnc(Nc5ccc(OCc6ccccc6)cc5)c4c3)o2)CC1
active: growth inhibition [1] 90% | growth inhibition [4] 97%
inactive: inhibition [2] 9% | inhibition [3] 2% | outcome [5] | outcome [6] | outcome [7] | outcome [8]

COC(=O)CCCCCOc1cc(Cc2cnc(N)nc2N)cc(OC)c1OC
active: growth inhibition [4] 90%
inactive: growth inhibition [1] -3% | inhibition [2] -15% | inhibition [3] 2% | outcome [5] | outcome [6] | outcome [7] | outcome [8]

O=C(Cc1cnc[nH]1)Nc1ccc(-c2ccc(-c3nc4ccc(F)cc4[nH]3)cc2)cc1
active: growth inhibition [1] 91% | growth inhibition [4] 100%
inactive: inhibition [2] 39% | inhibition [3] 0% | outcome [5] | outcome [6] | outcome [7] | outcome [8]

CN1CCN(c2ccnc3cc4c(cc23)N(C(=O)Nc2ccc(-c3ccncc3)c3ccccc23)CC4)CC1
active: growth inhibition [1] 97% | growth inhibition [4] 101%
inactive: inhibition [2] 10% | inhibition [3] -2% | outcome [5] | outcome [6] | outcome [7] | outcome [8]

O=C(Nc1cccc(-c2cccc(F)c2)c1)C1CCN(Cc2ccc(O)cc2)CC1
inactive: growth inhibition [1] 2% | inhibition [2] 13% | inhibition [3] 3% | outcome [5] | outcome [6] | outcome [7] | outcome [8]
active: growth inhibition [4] 87%

O=C(/C=C/c1ccc(Cl)c(Cl)c1)NCCCCCN1CC[C@H](NC(=O)/C=C/c2ccccc2)C1
active: growth inhibition [4] 93%
inactive: growth inhibition [1] 1% | inhibition [2] 10% | inhibition [3] 1% | outcome [5] | outcome [6] | outcome [7] | outcome [8]

CC(C)(C)NC(=O)C(c1ccc(F)cc1)N(C(=O)c1ccc(CN2CCOCC2)o1)c1ccc(C2CCCCC2)cc1 (configuration not stated)
inactive: inhibition [2] 0% | inhibition [3] -12% | outcome [5] | outcome [6] | outcome [7] | outcome [8]
active: growth inhibition [1] 68% | growth inhibition [4] 87%

O=c1cc(NCCC(CNCCc2ccccc2)NCc2cc(Br)cc(Br)c2)[nH]c2ccccc12 (configuration not stated)
inactive: growth inhibition [1] 47% | inhibition [2] 3% | inhibition [3] -6% | outcome [5] | outcome [6] | outcome [7] | outcome [8]
active: growth inhibition [4] 98%

CC1CN(Cc2ccc(-c3ccc(-c4nc5ccccc5[nH]4)cc3)cc2)CC(C)O1 (configuration not stated)
active: growth inhibition [1] 96% | growth inhibition [4] 98%
inactive: inhibition [2] 48% | inhibition [3] 3% | outcome [5] | outcome [6] | outcome [7] | outcome [8]

CN(CCC1CCN(C(=O)/C=C/c2ccc(Cl)c(Cl)c2)CC1)C1CCC(c2c[nH]c3ccccc23)CC1 (configuration not stated)
active: inhibition [2] 57% | growth inhibition [4] 87%
inactive: growth inhibition [1] 9% | inhibition [3] -5% | outcome [5] | outcome [6] | outcome [7] | outcome [8]

O=C(O)C1CC(=O)N(c2ccc(Cl)cc2)C1 (configuration not stated)
inactive: growth inhibition [1] 33% | inhibition [3] 6% | outcome [5] | outcome [6] | outcome [7] | outcome [8]
active: inhibition [2] 51% | growth inhibition [4] 97%

O=[N+]([O-])c1ccc(CNCCCCCCNCc2ccc([N+](=O)[O-])c3ccccc23)c2ccccc12
inactive: inhibition [3] 0% | outcome [5] | outcome [6] | outcome [7] | outcome [8]
active: growth inhibition [1] 98% | inhibition [2] 88% | growth inhibition [4] 102%

Clc1ccc(CCNCCCCCCNCCc2ccc3c(c2)OCO3)cc1
active: growth inhibition [4] 91%
inactive: growth inhibition [1] 11% | inhibition [2] 23% | inhibition [3] 7% | outcome [5] | outcome [6] | outcome [7] | outcome [8]

O=C(O)c1ccc(NC(=O)C2CC(=O)N(Cc3ccc(Cl)cc3)C(=Nc3ccc(Cl)cc3)S2)cc1 (configuration not stated)
active: growth inhibition [1] 95% | growth inhibition [4] 99%
inactive: inhibition [2] -1% | inhibition [3] -6% | outcome [5] | outcome [6] | outcome [7] | outcome [8]

CCc1cn2c3c(cc(C(=O)N[C@@H](Cc4cccc(Cl)c4)[C@H](O)CNC4CC4)cc13)N(C)S(=O)(=O)CC2
inactive: inhibition [2] 10% | inhibition [3] -1% | outcome [5] | outcome [6] | outcome [7] | outcome [8]
active: growth inhibition [1] 98% | growth inhibition [4] 98%

O=C(NCCCNc1ccc2ccccc2n1)c1cc2c(Cl)cc(Cl)cc2[nH]1
inactive: inhibition [2] 40% | inhibition [3] 4% | outcome [5] | outcome [6] | outcome [7] | outcome [8]
active: growth inhibition [1] 100% | growth inhibition [4] 100%

O=C(NC1CCCCC1)N(Cc1ccc(-c2cccc(CNCc3ccc4c(c3)OCO4)c2)cc1)C1CCN(Cc2ccccc2)CC1
active: growth inhibition [1] 72% | growth inhibition [4] 101%
inactive: inhibition [2] 23% | inhibition [3] 4% | outcome [5] | outcome [6] | outcome [7] | outcome [8]

NCc1cccc(-c2ccccc2CNC2CCN(Cc3ccccc3)CC2)c1
inactive: growth inhibition [1] 4% | inhibition [2] -3% | inhibition [3] -2% | outcome [5] | outcome [6] | outcome [7] | outcome [8]
active: growth inhibition [4] 94%

Cc1cc(N)c2cc(NC(=O)c3cc4ccccc4s3)ccc2n1
active: growth inhibition [1] 99% | inhibition [2] 100% | growth inhibition [4] 101%
inactive: inhibition [3] 2% | outcome [5] | outcome [6] | outcome [7] | outcome [8]

Clc1cccc(Nc2ccc3c(N4CCCCC4)ncnc3n2)c1
active: growth inhibition [1] 93% | inhibition [2] 54% | growth inhibition [4] 97%
inactive: inhibition [3] 0% | outcome [5] | outcome [6] | outcome [7] | outcome [8]

CCc1cn(CCCOC)c2ccc(C(=O)N[C@@H](Cc3ccccc3)[C@H](O)CNCc3cccc(C(F)(F)F)c3)cc12
active: growth inhibition [1] 78% | growth inhibition [4] 93%
inactive: inhibition [2] 8% | inhibition [3] -4% | outcome [5] | outcome [6] | outcome [7] | outcome [8]

COc1ccc(NCc2cccc(-c3cccc(CNCCc4ccccc4)c3)c2)cc1
inactive: growth inhibition [1] 14% | inhibition [2] 41% | inhibition [3] 0% | outcome [5] | outcome [6] | outcome [7] | outcome [8]
active: growth inhibition [4] 96%
